Hits are enriched below; roughly 27% of the tested compounds scored in any of these assays.
Cav3 T inh: human Cav3.2 channel inhibition, primary screen; 4% of 100,000 active; Cav3.2-expressing cells, Fluo-4 calcium fluorescence FDSS; stronger effect = lower value; B-score at 10 µM; O95180;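 active = single-dose well whose peak fluorescence ratio is a statistical outlier from its plate by either plate-standardised score or position-corrected B-score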
Target sequence (O95180 whole entry, looked up): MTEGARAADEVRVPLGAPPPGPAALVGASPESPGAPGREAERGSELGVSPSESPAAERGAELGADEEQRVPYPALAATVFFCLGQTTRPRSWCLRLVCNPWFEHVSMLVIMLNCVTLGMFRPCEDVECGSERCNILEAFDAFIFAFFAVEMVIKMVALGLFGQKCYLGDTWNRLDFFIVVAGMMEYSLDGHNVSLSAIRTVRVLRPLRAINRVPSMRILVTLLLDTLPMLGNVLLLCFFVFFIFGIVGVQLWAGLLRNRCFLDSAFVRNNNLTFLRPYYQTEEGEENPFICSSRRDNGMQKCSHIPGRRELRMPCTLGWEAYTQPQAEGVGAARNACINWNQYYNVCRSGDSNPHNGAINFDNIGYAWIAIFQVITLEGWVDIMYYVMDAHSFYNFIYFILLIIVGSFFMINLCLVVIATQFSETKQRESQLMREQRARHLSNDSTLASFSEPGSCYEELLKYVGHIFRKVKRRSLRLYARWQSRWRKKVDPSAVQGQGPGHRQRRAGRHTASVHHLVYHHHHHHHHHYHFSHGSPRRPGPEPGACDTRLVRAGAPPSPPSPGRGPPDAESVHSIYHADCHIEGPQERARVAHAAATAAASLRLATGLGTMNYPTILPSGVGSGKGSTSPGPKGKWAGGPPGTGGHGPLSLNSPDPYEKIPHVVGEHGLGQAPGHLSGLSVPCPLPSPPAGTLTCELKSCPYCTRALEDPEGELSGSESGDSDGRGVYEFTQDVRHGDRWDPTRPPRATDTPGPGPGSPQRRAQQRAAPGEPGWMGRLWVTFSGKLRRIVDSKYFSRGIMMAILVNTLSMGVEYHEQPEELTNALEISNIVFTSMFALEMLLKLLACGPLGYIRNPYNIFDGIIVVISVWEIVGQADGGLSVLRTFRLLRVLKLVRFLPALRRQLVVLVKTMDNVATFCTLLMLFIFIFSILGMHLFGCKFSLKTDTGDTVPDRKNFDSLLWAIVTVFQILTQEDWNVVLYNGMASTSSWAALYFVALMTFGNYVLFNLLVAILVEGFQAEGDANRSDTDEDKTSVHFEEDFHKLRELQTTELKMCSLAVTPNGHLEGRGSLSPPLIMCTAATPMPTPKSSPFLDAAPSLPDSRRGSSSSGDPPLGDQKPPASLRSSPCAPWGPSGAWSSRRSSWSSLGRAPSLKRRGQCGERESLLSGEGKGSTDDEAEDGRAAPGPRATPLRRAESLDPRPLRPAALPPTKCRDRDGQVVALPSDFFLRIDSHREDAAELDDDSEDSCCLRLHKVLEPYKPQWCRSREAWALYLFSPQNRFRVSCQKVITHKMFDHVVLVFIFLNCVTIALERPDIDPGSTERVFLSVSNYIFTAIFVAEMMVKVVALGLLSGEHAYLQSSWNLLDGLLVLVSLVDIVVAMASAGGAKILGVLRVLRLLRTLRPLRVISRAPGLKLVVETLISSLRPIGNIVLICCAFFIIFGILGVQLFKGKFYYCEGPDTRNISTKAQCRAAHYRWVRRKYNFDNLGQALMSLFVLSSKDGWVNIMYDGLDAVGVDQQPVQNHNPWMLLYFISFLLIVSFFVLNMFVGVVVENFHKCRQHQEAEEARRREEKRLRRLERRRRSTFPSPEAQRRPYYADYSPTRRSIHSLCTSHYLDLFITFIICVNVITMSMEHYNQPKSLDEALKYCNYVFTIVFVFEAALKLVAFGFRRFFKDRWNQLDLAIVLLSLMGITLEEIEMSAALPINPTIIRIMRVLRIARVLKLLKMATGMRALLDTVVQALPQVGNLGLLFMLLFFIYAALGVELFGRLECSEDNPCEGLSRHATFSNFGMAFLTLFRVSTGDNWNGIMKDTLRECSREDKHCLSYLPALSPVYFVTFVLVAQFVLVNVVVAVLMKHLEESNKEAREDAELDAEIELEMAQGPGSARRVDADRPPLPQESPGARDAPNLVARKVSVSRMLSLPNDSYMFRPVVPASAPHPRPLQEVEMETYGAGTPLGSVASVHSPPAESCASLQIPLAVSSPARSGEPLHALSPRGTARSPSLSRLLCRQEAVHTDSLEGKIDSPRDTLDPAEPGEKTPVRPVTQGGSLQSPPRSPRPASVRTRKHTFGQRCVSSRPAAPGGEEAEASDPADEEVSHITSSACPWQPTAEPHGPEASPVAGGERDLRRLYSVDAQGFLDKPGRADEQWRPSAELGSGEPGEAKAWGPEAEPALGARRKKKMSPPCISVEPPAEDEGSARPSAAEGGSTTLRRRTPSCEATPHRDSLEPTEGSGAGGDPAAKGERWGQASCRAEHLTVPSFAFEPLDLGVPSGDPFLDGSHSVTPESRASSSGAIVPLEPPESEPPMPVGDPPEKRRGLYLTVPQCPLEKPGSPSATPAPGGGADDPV
CYP2C19 activ: activators of human cytochrome P450 2C19; P33261; recombinant CYP2C19, luciferin-H EGE luminescence; stronger effect = higher value; 0 = fully inhibited enzyme, 1 = untreated enzyme; activation factor at 5 µM; 96,000 tested, under 10 active; AID 1025;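 active = activation factor of at least 2 at 5 µM in the primary screen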;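 also: 0 = wells with 2.5 mM tranylcypromine and 1 = vehicle-only wells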
CYP2C19 inhib: human CYP2C19 inhibition; inhibition, % at 5 µM; 21% of 96,000 active; CYP2C19 Supersomes, luciferin-H EGE luminescence, 30 min; P33261;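 active = CYP2C19 inhibition above a set limit at 5 µM in the primary screen, cut at about 50% in these data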;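 also: plate controls were negative control wells for no effect and 2.5 mM tranylcypromine positive control for full effect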
CYP2C9 inh: human CYP2C9 inhibition; AID 777; 20% of 96,000 active; inhibition, % at 5 µM; P11712; CYP2C9 Supersomes, luciferin-H conversion, luminescence;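 active = blocking of liver enzyme CYP2C9 beyond about 50% at 5 µM, limit read from the data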
CYP2C9 act: increases human cytochrome P450 2C9 activity. P11712. recombinant CYP2C9, luciferin-H conversion, luminescence; stronger effect = higher value; factor 1 = untreated enzyme, 0 = blocked. activation factor at 5 µM. 1.4% of 96,000 active. AID 1024;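 active = activation factor of 2 or more for CYP2C9 at a 5 µM dose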;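 also: 0 = sulfaphenazole-blocked wells and 1 = vehicle-only wells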
Active calls of the source: *; · = not tested or not shown.

SMILES	Cav3 T inh	CYP2C19 activ	CYP2C19 inhib	CYP2C9 inh	CYP2C9 act
CCOC(=O)N1CCC(N2CC34C=CC(O3)C(C(=O)Nc3ccc(OCC)cc3)C4C2=O)CC1 (configuration not stated)	-0.38	1.1	-8	15	0.9
COc1ccc(NS(=O)(=O)c2cccc(C(=O)O)c2)cc1	0.39	0.8	19	-20	1.2
CC(C)COC(=O)C1C2C=CC3(CN(C4CCCC4)C(=O)C13)O2 (configuration not stated)	0.88	1	-4	4	1
Cc1ccc(-c2cn3cccnc3n2)cc1NC(=O)c1ccc(Br)o1	0.3	1.1	-9	18	0.8
Cc1cccc(NC(=O)C2CCCN(S(=O)(=O)c3cccc4cccnc34)C2)c1 (configuration not stated)	-0.57	0.2	81*	-11	1.1
C/C(=N\OC(=O)c1cccc(C)c1)c1sc(-c2ccccc2)nc1C	-0.097	0.5	52*	40	0.6
COCCn1c(SCc2ccc(C(=O)OC)o2)nnc1-c1c[nH]c2ccccc12	0.35	0.3	74*	68*	0.3
COc1ccc(C2(CNC(=O)CCC(=O)O)CCCC2)cc1	0.036	0.9	8	2	1
Cc1[nH]n(-c2ccccc2)c(=O)c1/C=N/n1c(C)nc2ccccc2c1=O	0.029	1.1	-12	18	0.8
O=C(Cc1cccs1)Nc1nc(-c2ccccc2)cs1	-2	0.5	51*	61*	0.4
Cn1nnnc1Sc1ncnc2scc(-c3ccccc3)c12	-0.94	0.5	46	66*	0.3
COc1cc(NC(=O)c2cccs2)c(C(=O)OCC(=O)NC(C)c2ccccc2)cc1OC (configuration not stated)	-1.7	0.4	64*	90*	0.1
CCOC(=O)C1CCN(c2c(NCc3ccc(C(=O)NC(C)CC)cc3)c(=O)c2=O)CC1 (configuration not stated)	·	0.9	12	59*	0.4
C#CCOc1ccc2c(C)cc(=O)oc2c1	·	0.4	64*	2	1
CCN=C(NCC)SC1CC(=O)N(c2cccc(OC)c2)C1=O (configuration not stated)	-0.28	0.2	79*	-110	2.1*
COc1ccc(OC)c(NC(=S)NCCC(c2ccccc2)c2ccccc2)c1	-7.8*	·	·	·	·
COc1ccc(N2CCN(C(=O)c3cn(C)c(=O)c4c3c3ccccc3n4C)CC2)cc1	-0.27	1	3	9	0.9
Cc1ccc2nc(-c3ccc4c(c3)OCCO4)cc(C(=O)O)c2c1	0.43	0.7	28	81*	0.2
O=C(c1ccc(S(=O)(=O)Nc2ccccc2)cc1)N1CCOCC1	-0.061	0.8	19	8	0.9
Cc1ccc(Nc2c(N)c(=O)oc3ccccc23)cc1	-3.1	·	·	·	·
COc1cc(S(=O)(=O)Nc2cccnc2)ccc1F	0.12	0.7	25	4	1
Cc1cccc(N2CCN(C(=O)c3ccc(N4CCCC4=O)cc3)CC2)c1C	-0.31	0.5	52*	70*	0.3
O=c1cc(-c2cccc(Br)c2)oc2cccc(O)c12	-0.3	·	·	·	·
Cc1ccc(NC(=O)NCCc2ccc(S(N)(=O)=O)cc2)cc1	-0.13	0.9	14	23	0.8
CCOC(=O)c1c(CN2CCCCC2)n(C)c2ccc(OC)c(S(=O)(=O)c3ccccc3)c12	0.43	1	2	9	0.9
O=C(CCC(=O)OCc1ccc(C(=O)Oc2ccccc2)cc1)Nc1cccc2ccccc12	-0.078	0.9	5	46	0.5
COc1ccc(OC(=O)c2cn(C)nc2C(F)(F)F)cc1	0.36	0.4	61*	4	1
CCOC(CNC(=O)c1ccc2c(c1)nc(C)n2-c1cccc(F)c1)OCC	0.45	·	·	·	·
Cc1ccc(Cn2nc(C)c(NC(=O)C3CC3)c2C)cc1	-0.46	·	·	·	·

Screening results (PubChem)
